Measurements from PubChem BioAssay (NCATS).
Inconclusive results are not listed. Calls of active or inactive are those of the source. Unless noted, calls come from the whole dose curve.

Key:
[1] = Validation of Assay for Modulators of Lamin A Splicing (AID 1459; active = well fitted curve in the direction sought with a large enough effect in the signal ratio; the % refers to the signal ratio;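 note: cells exposed to compound for two days before reading; 0% is about no effect; ratio rise marks activators and ratio drop marks inhibitors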)
Method in brief: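 Splicing correction read as GFP (500-530 nm) over DsRed2 (575-640 nm) object intensity after 48 h compound exposure of reporter HeLa S3 clones (600 cells/well, 2% FBS medium); ancitabine and cycloheximide titrations, 0.5% DMSO as vehicle.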

[2] = target: DNA repair nuclease/redox regulator APEX1 (Homo sapiens) (UniProt P27695); assay: qHTS Validation Assay for Inhibitors of the Human Apurinic/apyrimidinic Endonuclease 1 (APE1) (AID 1705; active = well fitted curve in the direction sought with a large enough effect; an effect the other way counts as inactive or inconclusive;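 note: TAMRA fluorescence gain over two minutes as APE1 cuts a quenched THF abasic duplex; % is set by controls: 0 for no effect and ±100 for the full control effect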)
Sequence of DNA repair nuclease/redox regulator APEX1 (Homo sapiens) (P27695 whole entry, looked up): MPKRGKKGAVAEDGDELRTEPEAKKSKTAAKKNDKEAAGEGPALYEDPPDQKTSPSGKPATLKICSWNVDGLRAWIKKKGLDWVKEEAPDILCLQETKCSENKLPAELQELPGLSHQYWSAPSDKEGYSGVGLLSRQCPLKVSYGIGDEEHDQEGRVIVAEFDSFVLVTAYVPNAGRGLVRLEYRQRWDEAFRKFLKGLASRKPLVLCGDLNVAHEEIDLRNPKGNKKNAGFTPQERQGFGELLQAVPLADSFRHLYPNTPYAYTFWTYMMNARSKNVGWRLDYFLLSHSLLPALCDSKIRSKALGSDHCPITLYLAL
Method in brief: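 Activity read as rising fluorescence (598 nm emission, 525 nm excitation) from incision of a TAMRA/BHQ-2 duplex carrying a THF abasic site (50 nM). Compound and enzyme sat 15 min at RT before substrate start; signal change between first and third 60-s reads.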

[3] = Counterscreen for APE1 Inhibitors: Fluorescent Dye Displacement Validation Assay (AID 1707; active = well fitted curve in the direction sought with a large enough effect; an effect the other way counts as inactive or inconclusive;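 note: plate controls were ThO with dsDNA and no compound for no effect and ThO without dsDNA for full effect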)
Method in brief: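 Assay buffer: Tris-HCl pH7.5 with 50mM NaCl, 2 mM MgCl2, 0.01% Tween-20. Dye 250 nM, duplex 50 nM final. Readout: decrease in ThO endpoint fluorescence, 480 nm excitation, 540 nm emission.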

[4] = target: Endonuclease 4 (Escherichia coli (strain K12)) (UniProt P0A6C1); assay: Counterscreen for APE1 Inhibitors: qHTS Validation Assay for Inhibitors of Endonuclease IV (AID 1708; active = well fitted curve in the direction sought with a large enough effect; an effect the other way counts as inactive or inconclusive; note: % is set by controls: 0 for no effect and ±100 for the full control effect)
Method in brief: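 qHTS concentration-response format; LOPAC1280 tested under APE1-screen conditions. 2 nM enzyme, 15 min compound preincubation at RT, then 50 nM TAMRA/BHQ-2 abasic substrate; kinetic fluorescence read, three reads at 60 s intervals.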

[5] = target: Ferritin light chain (Equus caballus) (UniProt P02791); assay: qHTS Validation Assay for Identification of Novel General Anesthetics (AID 2323; active = well fitted curve in the direction sought with a large enough effect; an effect the other way counts as inactive or inconclusive; note: % is set by controls: 0 for no effect and ±100 for the full control effect)
Sequence of Ferritin light chain (Equus caballus) (P02791 2-175 limits assumed): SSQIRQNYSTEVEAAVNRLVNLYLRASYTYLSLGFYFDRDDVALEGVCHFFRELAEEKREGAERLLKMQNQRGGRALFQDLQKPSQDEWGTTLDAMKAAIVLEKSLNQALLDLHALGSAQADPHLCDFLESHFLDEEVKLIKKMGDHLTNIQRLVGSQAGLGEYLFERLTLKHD
Method in brief: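 Competitive displacement of the profluorescent anesthetic 1-AMA (50% saturated, PBS) from 10 uM apoferritin, 10 min, room temperature. Activity is normalized 380/535 nm fluorescence; concentration-response fitted with a four-parameter Hill equation.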

[6] = target: ATP-dependent DNA helicase Q1 (Homo sapiens) (UniProt P46063); assay: qHTS Validation Assay for Inhibitors of RecQ-Like Dna Helicase 1 (RECQ1) (AID 2353; active = well fitted curve in the direction sought with a large enough effect; an effect the other way counts as inactive or inconclusive;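 note: plate controls were DMSO vehicle for no effect and enzyme-free control for full effect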)
Sequence of ATP-dependent DNA helicase Q1 (Homo sapiens) (P46063 whole entry, looked up): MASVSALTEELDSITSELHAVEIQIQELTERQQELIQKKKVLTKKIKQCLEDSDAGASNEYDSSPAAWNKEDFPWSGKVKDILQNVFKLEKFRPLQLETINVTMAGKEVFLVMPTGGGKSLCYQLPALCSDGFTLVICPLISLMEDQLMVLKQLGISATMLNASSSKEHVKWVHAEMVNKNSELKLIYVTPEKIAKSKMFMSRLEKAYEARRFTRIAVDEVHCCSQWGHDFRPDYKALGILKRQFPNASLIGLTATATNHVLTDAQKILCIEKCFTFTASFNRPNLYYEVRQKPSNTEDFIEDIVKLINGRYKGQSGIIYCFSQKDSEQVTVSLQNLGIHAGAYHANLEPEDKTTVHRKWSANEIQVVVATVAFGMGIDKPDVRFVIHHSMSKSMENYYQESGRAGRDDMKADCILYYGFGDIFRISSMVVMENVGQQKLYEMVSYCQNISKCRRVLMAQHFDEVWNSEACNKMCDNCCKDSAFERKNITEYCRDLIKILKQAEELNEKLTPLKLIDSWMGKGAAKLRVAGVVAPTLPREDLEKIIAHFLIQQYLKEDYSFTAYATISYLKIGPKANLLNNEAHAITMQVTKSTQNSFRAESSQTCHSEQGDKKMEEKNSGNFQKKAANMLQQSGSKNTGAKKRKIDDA
Method in brief: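 50 nM RECQ1T1 preincubated 15 min with compound in Tris pH 8.0 buffer with MgCl2, DTT, Tween-20 and 2.5 ug/ml poly(dI-dC); started with 200 nM TAMRA/BHQ-2 forked duplex and 2 mM ATP. Unwinding read as fluorescence (525/598 nm), two reads 2 h apart.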

[7] = Validation screen for inhibitors of Lassa infection (AID 463096); note: % is set by controls: 0 for no effect and ±100 for the full control effect
[8] = Validation screen for small molecules that induce DNA re-replication in MCF 10A normal breast cells (AID 463097; active = well fitted curve in the direction sought with a large enough effect; an effect the other way counts as inactive or inconclusive; note: 0% is about no effect; nearly all actives have a fitted effect of over 60% in size)
Method in brief: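 Read-out is Hoechst total nuclear intensity by fluorescence scanning imager, flagging increased high-DNA-content nuclei. Compounds were incubated with MCF 10A cells for 48 hr (37 C, 5% CO2) before 40 min staining.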

[9] = target: M-phase phosphoprotein 8 (Homo sapiens) (UniProt Q99549); assay: qHTS Validation Assay for Inhibitors for MPP8 Chromodomain Interactions with Methylated Histone Tails (AID 488949; active = well fitted curve in the direction sought with a large enough effect; an effect the other way counts as inactive or inconclusive; note: nearly all actives have a fitted effect of over 55% in size; note: potency is the fitted concentration of half-maximal effect)
Sequence of M-phase phosphoprotein 8 (Homo sapiens) (Q99549 whole entry, looked up): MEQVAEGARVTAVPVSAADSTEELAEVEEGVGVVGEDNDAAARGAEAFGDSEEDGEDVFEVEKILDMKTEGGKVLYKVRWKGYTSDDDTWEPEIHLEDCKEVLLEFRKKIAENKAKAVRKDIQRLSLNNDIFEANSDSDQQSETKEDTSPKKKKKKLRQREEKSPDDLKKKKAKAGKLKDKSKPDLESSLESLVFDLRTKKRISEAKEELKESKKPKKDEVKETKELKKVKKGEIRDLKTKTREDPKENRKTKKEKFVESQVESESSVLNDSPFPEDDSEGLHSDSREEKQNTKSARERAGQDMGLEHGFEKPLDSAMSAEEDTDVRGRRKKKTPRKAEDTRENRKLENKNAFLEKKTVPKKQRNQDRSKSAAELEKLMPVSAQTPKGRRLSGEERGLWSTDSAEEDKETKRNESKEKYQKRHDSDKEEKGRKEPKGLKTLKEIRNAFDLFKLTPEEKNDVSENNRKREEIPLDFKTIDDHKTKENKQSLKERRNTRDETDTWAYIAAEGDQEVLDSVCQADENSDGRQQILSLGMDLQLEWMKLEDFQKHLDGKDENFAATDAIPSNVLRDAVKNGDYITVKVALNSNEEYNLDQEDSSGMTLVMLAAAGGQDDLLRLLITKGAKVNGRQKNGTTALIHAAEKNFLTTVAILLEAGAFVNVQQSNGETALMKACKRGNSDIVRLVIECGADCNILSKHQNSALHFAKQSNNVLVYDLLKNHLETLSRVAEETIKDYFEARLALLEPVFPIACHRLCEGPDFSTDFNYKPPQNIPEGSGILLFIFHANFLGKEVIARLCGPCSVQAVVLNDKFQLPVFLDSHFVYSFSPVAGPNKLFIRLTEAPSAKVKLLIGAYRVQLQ
Method in brief: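 AlphaScreen proximity signal from streptavidin donor and Ni-chelate acceptor beads (10 ug/mL each) reported binding of MPP8 to trimethyl-K9 H3(1-18) peptide, both at 50 nM. The complex formed 30 min before a 30 min compound exposure at room temperature, in PBS pH 7.4.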

[10] = target: Transient receptor potential cation channel subfamily V member 1 (Homo sapiens) (UniProt Q8NER1); assay: HTS Assay for Compounds that Act as Enhancers of the Vanilloid Receptor 1 (AID 488979; active = well fitted curve in the direction sought with a large enough effect; an effect the other way counts as inactive or inconclusive; note: 0% is about no effect)
Sequence of Transient receptor potential cation channel subfamily V member 1 (Homo sapiens) (Q8NER1 whole entry, looked up): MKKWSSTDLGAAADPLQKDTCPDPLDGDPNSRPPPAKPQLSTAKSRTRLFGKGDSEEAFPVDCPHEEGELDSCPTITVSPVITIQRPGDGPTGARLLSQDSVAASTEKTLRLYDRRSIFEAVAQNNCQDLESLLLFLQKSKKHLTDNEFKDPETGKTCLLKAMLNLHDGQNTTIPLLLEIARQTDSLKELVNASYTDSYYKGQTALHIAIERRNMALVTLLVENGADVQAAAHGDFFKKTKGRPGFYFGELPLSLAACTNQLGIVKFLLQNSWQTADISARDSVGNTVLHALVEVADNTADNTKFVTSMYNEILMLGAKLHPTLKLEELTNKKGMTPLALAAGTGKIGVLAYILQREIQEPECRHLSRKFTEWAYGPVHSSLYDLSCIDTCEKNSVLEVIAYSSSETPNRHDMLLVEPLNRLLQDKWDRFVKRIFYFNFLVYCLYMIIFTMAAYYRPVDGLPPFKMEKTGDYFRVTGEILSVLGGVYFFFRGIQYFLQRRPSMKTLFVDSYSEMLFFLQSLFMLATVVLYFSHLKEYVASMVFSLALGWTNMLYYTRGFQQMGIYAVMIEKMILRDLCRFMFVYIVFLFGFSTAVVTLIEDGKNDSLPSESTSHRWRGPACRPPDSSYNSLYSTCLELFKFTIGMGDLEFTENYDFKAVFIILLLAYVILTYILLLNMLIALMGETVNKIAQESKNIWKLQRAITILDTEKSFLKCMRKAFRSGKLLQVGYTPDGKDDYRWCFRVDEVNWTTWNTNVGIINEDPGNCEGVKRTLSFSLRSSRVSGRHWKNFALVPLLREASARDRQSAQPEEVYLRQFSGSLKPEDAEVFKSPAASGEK
Method in brief: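 Calcium influx kinetics via Fluo-8 (480/520 nm) in TRPV1-expressing cells, 2000/well cultured overnight at 35.5C. Compound-alone read 3 min (agonist phase), followed by EC20 capsaicin challenge for 2 min (enhancer phase).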

[11] = target: Thyrotropin receptor (Homo sapiens) (UniProt P16473); assay: qHTS Assay for Antagonists of the Thyroid Stimulating Hormone Receptor (AID 488980; active = well fitted curve in the direction sought with a large enough effect; an effect the other way counts as inactive or inconclusive; note: 0% is about no effect)
Sequence of Thyrotropin receptor (Homo sapiens) (P16473 whole entry, looked up): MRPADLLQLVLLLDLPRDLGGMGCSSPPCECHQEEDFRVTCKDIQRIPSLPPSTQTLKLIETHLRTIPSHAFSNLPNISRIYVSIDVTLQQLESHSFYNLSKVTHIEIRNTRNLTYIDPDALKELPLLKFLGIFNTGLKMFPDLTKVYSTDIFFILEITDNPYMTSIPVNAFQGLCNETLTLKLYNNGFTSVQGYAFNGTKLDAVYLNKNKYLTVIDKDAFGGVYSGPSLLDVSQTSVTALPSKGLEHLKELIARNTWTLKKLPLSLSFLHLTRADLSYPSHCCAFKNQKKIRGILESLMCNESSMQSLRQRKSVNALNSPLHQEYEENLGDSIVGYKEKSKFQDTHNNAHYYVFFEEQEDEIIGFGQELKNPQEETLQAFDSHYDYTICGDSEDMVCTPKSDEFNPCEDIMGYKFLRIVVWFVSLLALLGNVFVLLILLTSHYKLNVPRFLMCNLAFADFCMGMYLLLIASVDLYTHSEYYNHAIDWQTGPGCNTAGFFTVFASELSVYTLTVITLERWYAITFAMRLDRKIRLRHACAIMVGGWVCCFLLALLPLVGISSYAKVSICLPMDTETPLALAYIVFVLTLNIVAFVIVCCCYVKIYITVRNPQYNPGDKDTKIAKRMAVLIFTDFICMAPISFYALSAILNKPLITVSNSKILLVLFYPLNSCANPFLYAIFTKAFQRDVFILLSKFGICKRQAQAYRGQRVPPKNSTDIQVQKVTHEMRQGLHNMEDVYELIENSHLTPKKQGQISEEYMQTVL
Method in brief: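 Inhibition of cAMP raised by EC80 TSH (4 nM final) was read by HTRF, with lysate cAMP competing against cAMP-d2 for cryptate antibody after 30 min at room temperature. The cells were transfected HEK293 held in phosphodiesterase inhibitor RO 20-1724 at 70 uM.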

[12] = target: Thyrotropin-releasing hormone receptor (Homo sapiens) (UniProt P34981); assay: qHTS for Small Molecule Agonists and Allosteric Enhancers of Human TRH Receptor: Validation Screen for Agonists (AID 493127;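 active = calcium activation more than 3 SD above the typical response in the agonist read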; note: 0% is about no effect); conditions: TRH receptor agonist cell assay; at 2 µM; stronger effect = higher value
Sequence of Thyrotropin-releasing hormone receptor (Homo sapiens) (P34981 whole entry, looked up): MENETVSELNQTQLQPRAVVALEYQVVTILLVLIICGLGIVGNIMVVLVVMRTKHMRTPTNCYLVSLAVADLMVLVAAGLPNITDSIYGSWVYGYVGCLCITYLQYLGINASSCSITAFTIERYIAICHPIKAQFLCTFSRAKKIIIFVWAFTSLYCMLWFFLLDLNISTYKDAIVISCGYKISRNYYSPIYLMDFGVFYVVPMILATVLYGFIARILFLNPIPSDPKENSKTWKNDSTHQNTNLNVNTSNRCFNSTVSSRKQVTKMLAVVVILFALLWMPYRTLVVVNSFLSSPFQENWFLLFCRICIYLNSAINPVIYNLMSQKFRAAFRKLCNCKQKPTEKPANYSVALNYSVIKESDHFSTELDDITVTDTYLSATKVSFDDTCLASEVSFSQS
Method in brief: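 TRHR cells loaded with fluo-8 calcium dye; FDSS kinetic fluorescence (Ex 480/Em 530) read at 1 s/cycle after 23 nL compound addition. Agonist-mode calcium response recorded before the 10 nM TRH (EC20) addition.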

[13] = Validation screen for small molecules that induce DNA re-replication in SW480 colon adenocarcinoma cells (AID 504364; active = well fitted curve in the direction sought with a large enough effect; an effect the other way counts as inactive or inconclusive; note: 0% is about no effect)
Method in brief: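 SW480 cells (250/well) exposed 48 h at 37 C, 5% CO2, then Hoechst-stained 40 min. Nuclear DNA content imaged by fluorescence scanning (405 nm excitation, 500-530 nm emission); re-replication scored as increased nuclei with elevated intensity.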

[14] = qHTS Assay for Lipid Storage Modulators (AID 1519); conditions: Drosophila S3 cells, BODIPY lipid droplet/cell ratio, laser cytometry, cells loaded with oleic acid; for activity change, negative = inhibition: at 57.5 µM (top of the series)
Method in brief: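 Cells seeded at 5,000 per well were treated with compounds over a concentration series and loaded with oleic acid (400 uM, as added). Lipid droplet fluorescence (488 nm excitation, 500-530 nm channel) was read by laser-scanning cytometry and normalized to 20 uM Triacsin C.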

[15] = Primary qHTS for inhibitors of SARS-S pseudo-typed particle cell entry (AID 1479145); conditions: outcome: dose series up to 57.1 µM unless noted; note: nearly all actives have a fitted effect of over 45% in size
[16] = Primary qHTS for Huh7 cytotoxicity: counterscreen for inhibitors of MERS-S pseudotyped particle cell entry (AID 1479147); conditions: outcome: dose series up to 57.1 µM unless noted; note: potency is the fitted concentration of half-maximal effect
[17] = Primary qHTS for inhibitors of MERS-S pseudo-typed particle cell entry (AID 1479149); conditions: outcome: dose series up to 57.1 µM unless noted; note: nearly all actives have a fitted effect of over 60% in size
[18] = Primary qHTS for Vero E6 cytotoxicity: counterscreen for inhibitors of SARS-S pseudo-typed particle cell entry (AID 1479150); conditions: outcome: dose series up to 57.1 µM unless noted; note: potency is the fitted concentration of half-maximal effect
[19] = Cytotoxicity counterscreen for inhibitors of SARS-CoV-2 cell entry (AID 1645845); conditions: outcome: dose series up to 57.1 µM unless noted; note: nearly all actives have a fitted effect of over 50% in size; note: potency is the fitted concentration of half-maximal effect
Method in brief: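 48 h compound treatment (after 1 h preincubation), HEK293-ACE2 cells, 37 C/5% CO2; ATP luminescence endpoint; normalized to cell wells and media blanks.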

[20] = measured here: cell count channel max response
[21] = measured here: lipid channel max response

COc1cc(C[C@@H](C)N)c(OC)cc1I
inactive: outcome [1] | Potency [2] | outcome [3] | Potency [4] | Potency [5] | outcome [6] | Potency [7] | Potency [8] | Potency [9] | outcome [10] | outcome [11] | activation [12] 0.562% | outcome [13]

Oc1ccc2c3c1O[C@H]1[C@@H](O)CC[C@@]4(O)C(C2)N(CC2CCC2)CCC314 (some centres undefined)
inactive: outcome [1] | Potency [2] | outcome [3] | Potency [4] | Potency [5] | outcome [6] | Potency [7] | Potency [8] | Potency [9] | outcome [10] | outcome [11] | activation [12] 1.31% | outcome [13]

C[C@H]1OC[C@@H](C[N+](C)(C)C)O1
inactive: outcome [1] | Potency [2] | outcome [3] | Potency [4] | Potency [5] | outcome [6] | Potency [7] | Potency [8] | Potency [9] | outcome [10] | outcome [11] | activation [12] 24.3% | outcome [13]

NC(Cn1ccc(=O)[nH]c1=O)C(=O)O (centres undefined)
-23.6%: max response [14, 21]
-18.2%: max response [14, 20]
inactive: outcome [1] | activity change, negative = inhibition [14] -1.49% | Potency [2] | outcome [3] | Potency [4] | Potency [5] | outcome [6] | Potency [7] | Potency [8] | Potency [9] | outcome [10] | outcome [11] | activation [12] 0.375% | outcome [13]

N#CC(=Cc1ccc(O)c(O)c1)C(N)=S
active: Potency [9] 44.7 µM
inactive: outcome [1] | outcome [3] | Potency [4] | outcome [6] | Potency [7] | Potency [8] | outcome [10] | outcome [11] | activation [12] 3.19% | outcome [13]

CCCN1CCC[C@@H]2Cc3n[nH]cc3C[C@H]21
9.58%: max response [14, 20]
inactive: outcome [1] | activity change, negative = inhibition [14] 3.49% | Potency [2] | outcome [3] | Potency [4] | Potency [5] | outcome [6] | Potency [7] | Potency [8] | Potency [9] | outcome [10] | outcome [11] | activation [12] 1.12% | outcome [13]
14.1%: max response [14, 21]

Nc1ncnc2c1ncn2[C@@H]1O[C@H](COP(=O)(O)CP(=O)(O)OP(=O)(O)O)[C@H](O)[C@H]1O
inactive: outcome [1] | Potency [2] | outcome [3] | Potency [4] | Potency [5] | outcome [6] | Potency [8] | Potency [9] | outcome [10] | outcome [11] | activation [12] 1.25% | outcome [13]

CCc1ccc(Nc2c(F)c(F)cc(F)c2F)c(CC(=O)O)c1
inactive: Potency [15] | Potency [16] | Potency [17] | Potency [18] | Potency [19]

OC(CN1CCCCC1)c1cc(-c2ccccc2)on1 (centres undefined)
inactive: Potency [15] | Potency [16] | Potency [17] | Potency [18] | Potency [19]

CCCCCCCCCCCCCCCC(=O)OC[C@@H](O)[C@H]1OC[C@H](O)[C@H]1O
inactive: Potency [15] | Potency [16] | Potency [17] | Potency [18] | Potency [19]

CC(C)OC(=O)Nc1ccc2nc(-c3cscn3)[nH]c2c1
inactive: Potency [15] | Potency [17]
active: Potency [16] 10 µM | Potency [18] 8.91 µM | Potency [19] 7.08 µM

CCCCCc1ccc(C)cc1O
inactive: Potency [15] | Potency [16] | Potency [17] | Potency [18] | Potency [19]

CC(C)CN(C[C@@H](O)[C@H](Cc1ccccc1)NC(=O)O[C@H]1CCOC1)S(=O)(=O)c1ccc(N)cc1
inactive: Potency [15] | Potency [16] | Potency [17] | Potency [18] | Potency [19]

O=C(O)CSc1nnc(Br)n1-c1ccc(C2CC2)c2ccccc12
inactive: Potency [15] | Potency [16] | Potency [17] | Potency [18] | Potency [19]

CC(C(=O)O)c1ccc(C2CCCCC2)c2ccccc12 (centres undefined)
inactive: Potency [15] | Potency [16] | Potency [17] | Potency [18] | Potency [19]

FC(F)(F)C(F)(F)C(F)(F)C(F)(F)C(F)(F)C(F)(F)F
inactive: Potency [15] | Potency [16] | Potency [17] | Potency [18] | Potency [19]

CC(C)C[C@H](NC(=O)[C@@H](Cc1c[nH]c2ccccc12)NC(=O)[C@H](Cc1ccc(O)cc1)NC(=O)[C@H](CO)NC(=O)[C@H](Cc1c[nH]c2ccccc12)NC(=O)[C@H](Cc1cnc[nH]1)NC(=O)[C@@H]1CCC(=O)N1)C(=O)N[C@@H](CCCN=C(N)N)C(=O)N1CCC[C@H]1C(=O)NCC(N)=O
inactive: Potency [15] | Potency [16] | Potency [17] | Potency [18] | Potency [19]

OCc1cc(C(O)CNCCCCCCOCCOCc2c(Cl)cccc2Cl)ccc1O (centres undefined)
inactive: Potency [15] | Potency [16] | Potency [17] | Potency [18] | Potency [19]

CCN1CCCC1CNC(=O)c1cc(S(=O)(=O)CC)ccc1OC (centres undefined)
inactive: Potency [15] | Potency [16] | Potency [17] | Potency [18] | Potency [19]

COC(F)(F)C(Cl)Cl
inactive: Potency [15] | Potency [16] | Potency [17] | Potency [18] | Potency [19]

COc1ccc(NC(=O)c2ccc(C(=N)N(C)C)cc2)c(C(=O)Nc2ccc(Cl)cn2)c1
inactive: Potency [15] | Potency [16] | Potency [17] | Potency [18] | Potency [19]

CCCCOC(=O)C(=O)Nc1cccc(-c2nn[nH]n2)c1
inactive: Potency [15] | Potency [16] | Potency [17] | Potency [18] | Potency [19]
